The nature of experiment [1]: ATG_RORE_CIS: Attagene CIS-FACTORIAL HepG2 Assay for human RAR-related Orphan Receptor Element (RORE) (AID 2282959). The note with it: HepG2 Attagene cis-factorial RORE reporter, mRNA; actives raise or lower the signal. Put shortly:
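Measured here: transcript induction of a cis-regulated reporter in HepG2 cells transiently transfected via FuGene 6. After 24 h, RNA was processed by RT-PCR and fluorescent capillary electrophoresis; DMSO defined baseline activity.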

Experiment [2] can be described thus: ATG_Sox_CIS: Attagene CIS-FACTORIAL HepG2 Assay for human SRY-box transcription factor (SOX) (AID 2282960). The note with it: HepG2 Attagene cis-factorial SOX reporter, mRNA; actives raise or lower the signal. In short, it runs like this:
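Using transiently transfected HepG2 cells, reporter transcription driven by cis elements was assessed 24 h after dosing. Signal was fluorescence of capillary-separated RT-PCR products, with DMSO defining baseline activity.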

Experiment [3] has as its target Transcription factor Sp1 (Homo sapiens) (UniProt P08047). Kind of experiment: ATG_Sp1_CIS: Attagene CIS-FACTORIAL HepG2 Assay for human Specificity Protein 1 (Sp1) (AID 2282961). The note with it: HepG2 Sp1 cis-reporter transcription, actives raise or lower the signal. In short, it runs like this: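 After transient transfection of HepG2 cells with cis-promoter reporter units and 24 h chemical treatment, reporter transcripts were quantified by RT-PCR and capillary electrophoresis fluorescence. Gain- and loss-of-signal fitted against DMSO.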

The nature of experiment [4]: ATG_SREBP_CIS: Attagene CIS-FACTORIAL HepG2 Assay for human Sterol Regulatory Element Binding (SREBP) (AID 2282962). The note with it: HepG2 Attagene cis-factorial SREBP reporter, mRNA; actives raise or lower the signal. Put shortly: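 Twenty-four hours after chemical dosing of transfected HepG2 cultures, reporter RNA was converted to cDNA, amplified, end-labelled with 6-FAM and resolved by capillary electrophoresis. Responses were fitted relative to DMSO.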

Experiment [5] addresses Signal transducer and activator of transcription 3 (Homo sapiens) (UniProt P40763). The experiment in a line: ATG_STAT3_CIS: Attagene CIS-FACTORIAL HepG2 Assay for human Signal Transducer and Activator of Transcription 3 (STAT3) (AID 2282963). The note with it: HepG2, Attagene cis-factorial STAT3 reporter transcription; actives raise or lower the signal. In short, it runs like this: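 Endogenous STAT3-responsive cis-element activity was read in transiently transfected HepG2 cells after 24 h treatment. Reporter transcripts were quantified via RT-PCR and capillary electrophoresis, with DMSO as negative control and bidirectional curve fitting.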

Experiment [6] in a line: ATG_TA_CIS: Attagene CIS-FACTORIAL HepG2 Assay for human TA Basal Promoter (AID 2282964). The conditions noted are these: HepG2 Attagene CIS-factorial TA basal promoter reporter; actives raise or lower the signal. In short, it runs like this:
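Multiplexed mRNA reporter assay, HepG2, 24 h. Reporter cDNA amplified, 6-FAM primer-extended, HpaI-cut, CE-sized; DMSO = negative control and baseline.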

A short description of experiment [7]: ATG_TCF_b_cat_CIS: Attagene CIS-FACTORIAL HepG2 Assay for human T-Cell-Factor with beta-catenin (TCF/b-cat) (AID 2282965). The note with it: HepG2 TCF/beta-catenin cis-reporter transcription, actives raise or lower the signal. Put shortly:
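Endogenous TCF/LEF activity read as reporter transcript level via RT-PCR and capillary electrophoresis fluorescence in transfected HepG2, 24 h exposure; gain or loss of signal fitted against DMSO controls.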

A short description of experiment [8]: ATG_TAL_CIS: Attagene CIS-FACTORIAL HepG2 Assay for human TAL Basal Promoter (AID 2282966).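 Further: background control endpoint measuring basal TAL promoter reporter mRNA not a specific factor.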 The conditions noted are these: HepG2 Attagene cis-factorial TAL promoter reporter; actives raise or lower the signal. In short, it runs like this: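 HepG2 cells transiently transfected with multiplexed cis-promoter reporter units, dosed 24 h. Reporter mRNA quantified by RT-PCR, 6-FAM labelling, HpaI digestion and capillary electrophoresis; TAL basal promoter serves as background control, fitted bidirectionally versus DMSO.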

A short description of experiment [9]: ATG_TGFb_CIS: Attagene CIS-FACTORIAL HepG2 Assay for human Transforming Growth Factor (TGF) (AID 2282967). The note with it: HepG2 Attagene CIS TGFb reporter, mRNA transcription; actives raise or lower the signal. Put shortly: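 Transcript-level reporter readout: HepG2 transfectants, 24 h exposure, RNA to cDNA, reporter-specific PCR, fluorescent primer extension, capillary sizing against ROX standards. Gain- or loss-of-signal relative to DMSO.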

Experiment [10] is described as follows: ATG_VDRE_CIS: Attagene CIS-FACTORIAL HepG2 Assay for human Vitamin D Receptor Element (VDRE) (AID 2282968). The note with it: HepG2 VDRE cis-reporter transcription, actives raise or lower the signal. In short, it runs like this:
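Reporter mRNA induction, quantified by capillary electrophoresis of fluorescently labelled RT-PCR products, was read 24 h after dosing HepG2 cells carrying transiently transfected cis-regulated reporter units; gain or loss relative to DMSO.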

Experiment [11] deals with Nuclear receptor subfamily 1 group I member 3 (Homo sapiens) (UniProt Q14994). The experiment in a line: ATG_CAR_TRANS: Attagene TRANS-FACTORIAL HepG2 Assay for human Constitutive Androstane Receptor (CAR) (AID 2282969; active means hit-call score of the fitted dose curve at least 0.9, where 1 is the maximum;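 further: activators raise reporter mRNA above DMSO so AC50 marks induction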). The conditions noted are these: HepG2 Attagene TRANS-FACTORIAL CAR reporter. In short, it runs like this:
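Readout is reporter mRNA induction, quantified by fluorescent primer extension and capillary electrophoresis after RT-PCR. Cells were HepG2 transiently carrying chimeric NR-Gal4 constructs with GAL4-UAS reporters, treated for 24 h; activity scored upward from DMSO.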

In experiment [12] the target is Estrogen receptor (Homo sapiens) (UniProt P03372). The experiment in a line: ATG_ERa_TRANS: Attagene TRANS-FACTORIAL HepG2 Assay for human Estrogen Receptor alpha (ERa) (AID 2282970; active means hit-call score of the fitted dose curve at least 0.9, where 1 is the maximum). The conditions noted are these: HepG2 Attagene TRANS ERa GAL4 reporter, mRNA. Put shortly:
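HepG2 cells transiently transfected with multiplexed GAL4-UAS reporter units read out chimeric NR-Gal4 activity. After 24 h compound exposure, reporter mRNA was quantified by RT-PCR, 6-FAM labeling, HpaI digestion and capillary electrophoresis, relative to DMSO.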

Experiment [13] has as its target Steroid hormone receptor ERR1 (Homo sapiens) (UniProt P11474). The experiment in a line: ATG_ERRa_TRANS: Attagene TRANS-FACTORIAL HepG2 Assay for human Estrogen-Related Receptor alpha (ERRa) (AID 2282971; active means hit-call score of the fitted dose curve at least 0.9, where 1 is the maximum). The conditions noted are these: HepG2 Attagene TRANS reporter, ERRa transactivation. Put shortly:
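HepG2 cells transiently transfected with GAL4-UAS reporter units and chimeric NR-Gal4 constructs; after 24 hour compound incubation, reporter mRNA quantified by RT-PCR, fluorescent labelling and capillary electrophoresis, gain of signal versus DMSO.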

Experiment [14] concerns the target X-box-binding protein 1 (Homo sapiens) (UniProt P17861). Kind of experiment: ATG_Xbp1_CIS: Attagene CIS-FACTORIAL HepG2 Assay for human X-box Binding Protein 1 (XBP1) (AID 2282972). The note with it: HepG2 XBP1 cis-element reporter, Attagene multiplex; actives raise or lower the signal. Put shortly:
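After a 24-hour chemical exposure of HepG2 cells carrying cis-regulated reporters, reporter mRNA levels are assessed. Quantification uses RT-PCR, 6-FAM labelling and capillary electrophoresis. Gain- or loss-of-signal is fitted against DMSO.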

Experiment [15] is described as follows: ATG_M_19_TRANS: Attagene TRANS-FACTORIAL HepG2 Assay for M19 Transcription Factor (Internal Marker) (AID 2282974; active means hit-call score of the fitted dose curve at least 0.9, where 1 is the maximum). The note with it: HepG2 Attagene TRANS-FACTORIAL M19 internal marker reporter. Put shortly: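 Gain-of-signal in reporter mRNA, relative to DMSO, was scored from capillary electrophoresis fluorescence. HepG2 cells carried transiently transfected multiple reporter transcription units and were incubated with test chemicals for 24 h.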

Experiment [16] has as its target Glucocorticoid receptor (Homo sapiens) (UniProt P04150). Kind of experiment: ATG_GR_TRANS: Attagene TRANS-FACTORIAL HepG2 Assay for human Glucocorticoid Receptor (GR) (AID 2282978; active means hit-call score of the fitted dose curve at least 0.9, where 1 is the maximum;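 further: activators score as hits since higher reporter transcript over DMSO is fitted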). The note with it: HepG2 Attagene TRANS GR reporter, mRNA transcription. Put shortly:
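HepG2 transient transfection, multiple reporter units, GAL4-UAS under NR-GAL4 chimera control. 24 h treatment. Reporter mRNA by RT-PCR/CE fluorescence, DMSO as negative control.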

In experiment [17] the target is Bile acid receptor (Homo sapiens) (UniProt Q96RI1). Kind of experiment: ATG_FXR_TRANS: Attagene TRANS-FACTORIAL HepG2 Assay for Farnesoid X Receptor (FXR) (AID 2282979; active means hit-call score of the fitted dose curve at least 0.9, where 1 is the maximum;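 further: hits raise reporter mRNA above DMSO so AC50 marks FXR activation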). The conditions noted are these: HepG2 Attagene TRANS FXR-GAL4 reporter transcription. Put shortly:
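HepG2 cells were transiently transfected with GAL4-UAS reporters driven by chimeric NR-Gal4 proteins and dosed for 24 h. Reporter mRNA was quantified by RT-PCR, fluorescent labelling, HpaI digestion and capillary electrophoresis, with gain of signal scored versus DMSO.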

A short description of experiment [18]: ATG_GAL4_TRANS: Attagene TRANS-FACTORIAL HepG2 Assay for GAL4 (Internal Marker) (AID 2282976; active means hit-call score of the fitted dose curve at least 0.9, where 1 is the maximum). The conditions noted are these: HepG2 Attagene TRANS GAL4 internal marker reporter. Put shortly:
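Background-control readout: GAL4-UAS reporter transcript in transiently transfected HepG2 cells after 24 h compound exposure. Measured by RT-PCR, 6-FAM primer extension, HpaI digest and capillary electrophoresis; gain-of-signal fit versus DMSO.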

Experiment [19] concerns the target Estrogen-related receptor gamma (Homo sapiens) (UniProt P62508). Kind of experiment: ATG_ERRg_TRANS: Attagene TRANS-FACTORIAL HepG2 Assay for human Estrogen-Related Receptor gamma (ERRg) (AID 2282977; active means hit-call score of the fitted dose curve at least 0.9, where 1 is the maximum;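 further: hits increase reporter signal over DMSO so potencies reflect activators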). The conditions noted are these: HepG2 Attagene TRANS reporter, ERRg transactivation. In short, it runs like this:
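HepG2 cells transiently transfected with multiplexed GAL4-UAS reporter units driven by chimeric NR-Gal4 proteins; 24 h exposure. Reporter mRNA quantified by RT-PCR, fluorescent labelling, HpaI digestion and capillary electrophoresis; gain of signal vs DMSO.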

From PubChem BioAssay (EPA / NIEHS) come the findings set out here.

The structures appear in SMILES notation. Records with an inconclusive call do not appear. Calls of active or inactive are those of the source. How the source made its calls, unless noted: active means hit-call score of the fitted dose curve at least 0.9, where 1 is the maximum; inactive means score below 0.9.

Sequence of X-box-binding protein 1 (Homo sapiens) (P17861 whole entry, looked up): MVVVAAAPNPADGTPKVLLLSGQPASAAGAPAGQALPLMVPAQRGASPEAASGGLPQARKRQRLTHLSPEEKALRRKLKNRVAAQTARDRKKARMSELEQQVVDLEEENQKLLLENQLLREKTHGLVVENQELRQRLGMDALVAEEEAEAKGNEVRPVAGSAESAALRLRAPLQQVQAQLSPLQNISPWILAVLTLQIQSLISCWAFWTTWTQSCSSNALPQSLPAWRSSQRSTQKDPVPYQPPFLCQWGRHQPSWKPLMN
Sequence of Transcription factor Sp1 (Homo sapiens) (P08047 whole entry, looked up): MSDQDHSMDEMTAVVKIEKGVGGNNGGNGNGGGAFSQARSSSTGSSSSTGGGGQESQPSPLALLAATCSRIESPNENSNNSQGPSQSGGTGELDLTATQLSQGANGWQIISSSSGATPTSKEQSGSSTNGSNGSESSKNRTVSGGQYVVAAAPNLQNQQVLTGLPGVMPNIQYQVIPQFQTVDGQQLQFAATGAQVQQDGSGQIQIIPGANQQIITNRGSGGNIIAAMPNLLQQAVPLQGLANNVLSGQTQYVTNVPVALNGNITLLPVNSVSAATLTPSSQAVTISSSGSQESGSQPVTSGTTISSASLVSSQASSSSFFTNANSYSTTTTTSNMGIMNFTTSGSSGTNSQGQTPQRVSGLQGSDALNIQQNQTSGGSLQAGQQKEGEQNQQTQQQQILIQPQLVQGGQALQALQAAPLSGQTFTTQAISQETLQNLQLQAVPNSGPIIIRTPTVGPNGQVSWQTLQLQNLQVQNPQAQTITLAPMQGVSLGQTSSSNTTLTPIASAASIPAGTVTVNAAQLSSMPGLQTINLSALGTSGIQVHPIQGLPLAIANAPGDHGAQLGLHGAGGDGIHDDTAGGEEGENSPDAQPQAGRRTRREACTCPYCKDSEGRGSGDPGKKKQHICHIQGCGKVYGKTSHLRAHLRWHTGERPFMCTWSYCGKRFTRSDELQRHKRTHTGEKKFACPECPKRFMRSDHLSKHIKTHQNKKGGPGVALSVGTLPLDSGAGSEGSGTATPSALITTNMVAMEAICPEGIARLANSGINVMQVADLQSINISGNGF
Sequence of Steroid hormone receptor ERR1 (Homo sapiens) (P11474 whole entry, looked up, the tested form may be a part): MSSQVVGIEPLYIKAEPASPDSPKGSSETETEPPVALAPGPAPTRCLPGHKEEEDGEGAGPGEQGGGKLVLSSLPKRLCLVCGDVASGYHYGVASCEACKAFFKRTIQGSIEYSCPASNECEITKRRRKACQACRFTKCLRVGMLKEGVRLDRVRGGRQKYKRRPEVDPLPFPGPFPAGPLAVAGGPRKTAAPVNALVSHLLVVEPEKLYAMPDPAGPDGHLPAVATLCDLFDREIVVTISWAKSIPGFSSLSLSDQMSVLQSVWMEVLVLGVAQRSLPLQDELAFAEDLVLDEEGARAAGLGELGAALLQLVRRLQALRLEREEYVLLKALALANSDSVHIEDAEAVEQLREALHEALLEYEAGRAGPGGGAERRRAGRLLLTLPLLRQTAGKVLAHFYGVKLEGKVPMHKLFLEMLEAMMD
Sequence of Signal transducer and activator of transcription 3 (Homo sapiens) (P40763 whole entry, looked up): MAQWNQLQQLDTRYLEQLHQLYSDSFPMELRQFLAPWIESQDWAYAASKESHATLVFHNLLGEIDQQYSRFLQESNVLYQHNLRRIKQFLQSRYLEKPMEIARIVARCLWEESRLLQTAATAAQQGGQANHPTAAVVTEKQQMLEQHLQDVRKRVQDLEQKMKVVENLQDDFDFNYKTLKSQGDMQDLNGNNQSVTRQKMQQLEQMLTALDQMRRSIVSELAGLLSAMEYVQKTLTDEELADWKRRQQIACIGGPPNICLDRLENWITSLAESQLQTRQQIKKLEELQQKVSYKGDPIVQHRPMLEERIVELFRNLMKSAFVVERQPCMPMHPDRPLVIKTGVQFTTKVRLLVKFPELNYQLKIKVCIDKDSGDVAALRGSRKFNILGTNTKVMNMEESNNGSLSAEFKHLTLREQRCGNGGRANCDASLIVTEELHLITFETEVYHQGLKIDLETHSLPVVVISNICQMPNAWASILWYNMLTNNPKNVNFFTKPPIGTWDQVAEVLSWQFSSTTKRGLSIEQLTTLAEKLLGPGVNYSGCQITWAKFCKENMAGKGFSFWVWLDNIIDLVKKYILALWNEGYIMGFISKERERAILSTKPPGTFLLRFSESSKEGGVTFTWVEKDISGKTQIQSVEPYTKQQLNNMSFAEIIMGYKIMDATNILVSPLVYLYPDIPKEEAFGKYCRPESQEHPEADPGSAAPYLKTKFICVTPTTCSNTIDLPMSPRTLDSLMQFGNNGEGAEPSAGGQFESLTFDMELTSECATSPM
Sequence of Glucocorticoid receptor (Homo sapiens) (P04150 whole entry, looked up, the tested form may be a part): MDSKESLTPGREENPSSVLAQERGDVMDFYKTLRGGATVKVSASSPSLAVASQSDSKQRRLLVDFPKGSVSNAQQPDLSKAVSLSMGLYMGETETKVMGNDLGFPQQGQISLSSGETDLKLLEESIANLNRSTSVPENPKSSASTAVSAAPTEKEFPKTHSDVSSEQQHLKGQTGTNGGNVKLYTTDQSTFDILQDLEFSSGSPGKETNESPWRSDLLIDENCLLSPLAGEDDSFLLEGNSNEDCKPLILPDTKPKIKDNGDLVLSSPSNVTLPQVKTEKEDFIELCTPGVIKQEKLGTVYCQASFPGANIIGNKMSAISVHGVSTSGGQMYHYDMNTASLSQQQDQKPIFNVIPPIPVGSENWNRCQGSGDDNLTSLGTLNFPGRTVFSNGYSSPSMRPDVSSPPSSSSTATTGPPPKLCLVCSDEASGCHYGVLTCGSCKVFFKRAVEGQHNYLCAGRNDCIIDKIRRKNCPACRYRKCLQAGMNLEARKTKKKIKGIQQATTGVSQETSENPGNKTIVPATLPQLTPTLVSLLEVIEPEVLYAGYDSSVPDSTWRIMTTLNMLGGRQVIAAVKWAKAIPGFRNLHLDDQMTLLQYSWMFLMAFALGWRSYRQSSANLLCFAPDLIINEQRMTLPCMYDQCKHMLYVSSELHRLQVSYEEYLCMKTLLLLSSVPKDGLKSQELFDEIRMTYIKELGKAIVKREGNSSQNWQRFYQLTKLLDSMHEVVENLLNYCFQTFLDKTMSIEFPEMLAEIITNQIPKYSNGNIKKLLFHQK
Sequence of Estrogen receptor (Homo sapiens) (P03372 whole entry, looked up, the tested form may be a part): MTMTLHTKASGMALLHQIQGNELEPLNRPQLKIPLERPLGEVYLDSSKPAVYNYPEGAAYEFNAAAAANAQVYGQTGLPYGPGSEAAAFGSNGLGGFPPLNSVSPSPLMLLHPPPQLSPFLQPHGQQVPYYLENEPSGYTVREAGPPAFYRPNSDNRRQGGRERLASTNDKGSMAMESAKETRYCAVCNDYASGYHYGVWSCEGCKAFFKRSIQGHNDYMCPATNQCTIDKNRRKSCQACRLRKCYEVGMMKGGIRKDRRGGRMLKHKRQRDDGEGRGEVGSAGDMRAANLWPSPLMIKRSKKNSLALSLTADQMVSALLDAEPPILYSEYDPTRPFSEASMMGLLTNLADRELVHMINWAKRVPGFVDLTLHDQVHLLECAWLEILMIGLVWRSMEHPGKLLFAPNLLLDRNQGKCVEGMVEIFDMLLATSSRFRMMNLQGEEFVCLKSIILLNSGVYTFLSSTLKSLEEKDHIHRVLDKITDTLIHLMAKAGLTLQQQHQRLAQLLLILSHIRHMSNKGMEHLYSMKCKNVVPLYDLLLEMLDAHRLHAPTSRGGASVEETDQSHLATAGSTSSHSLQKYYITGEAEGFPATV
Sequence of Bile acid receptor (Homo sapiens) (Q96RI1 whole entry, looked up, the tested form may be a part): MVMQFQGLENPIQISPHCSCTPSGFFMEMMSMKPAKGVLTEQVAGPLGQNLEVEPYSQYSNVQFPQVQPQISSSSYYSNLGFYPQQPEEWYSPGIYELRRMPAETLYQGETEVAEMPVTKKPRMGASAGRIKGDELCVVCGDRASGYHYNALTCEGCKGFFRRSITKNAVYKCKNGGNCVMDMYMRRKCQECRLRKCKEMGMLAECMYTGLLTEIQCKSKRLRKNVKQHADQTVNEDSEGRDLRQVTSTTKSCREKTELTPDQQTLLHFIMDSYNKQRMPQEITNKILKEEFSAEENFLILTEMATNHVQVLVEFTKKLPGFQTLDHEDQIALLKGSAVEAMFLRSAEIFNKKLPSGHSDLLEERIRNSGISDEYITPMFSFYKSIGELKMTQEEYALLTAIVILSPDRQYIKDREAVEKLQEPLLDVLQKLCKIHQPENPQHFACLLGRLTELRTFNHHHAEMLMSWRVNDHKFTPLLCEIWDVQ
Sequence of Estrogen-related receptor gamma (Homo sapiens) (P62508 whole entry, looked up, the tested form may be a part): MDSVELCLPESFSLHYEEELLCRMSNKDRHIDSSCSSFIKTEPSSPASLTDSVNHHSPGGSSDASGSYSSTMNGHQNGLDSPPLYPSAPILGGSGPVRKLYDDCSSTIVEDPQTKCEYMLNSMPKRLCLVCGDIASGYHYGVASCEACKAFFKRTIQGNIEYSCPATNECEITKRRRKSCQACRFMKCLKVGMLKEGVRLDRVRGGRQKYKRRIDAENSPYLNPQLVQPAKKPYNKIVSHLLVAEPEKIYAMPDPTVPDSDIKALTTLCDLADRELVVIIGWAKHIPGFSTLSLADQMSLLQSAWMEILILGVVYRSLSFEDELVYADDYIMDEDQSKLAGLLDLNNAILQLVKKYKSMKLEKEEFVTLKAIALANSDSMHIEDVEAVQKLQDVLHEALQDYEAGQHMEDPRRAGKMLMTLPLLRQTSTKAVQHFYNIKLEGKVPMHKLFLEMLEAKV
Sequence of Nuclear receptor subfamily 1 group I member 3 (Homo sapiens) (Q14994 whole entry, looked up, the tested form may be a part): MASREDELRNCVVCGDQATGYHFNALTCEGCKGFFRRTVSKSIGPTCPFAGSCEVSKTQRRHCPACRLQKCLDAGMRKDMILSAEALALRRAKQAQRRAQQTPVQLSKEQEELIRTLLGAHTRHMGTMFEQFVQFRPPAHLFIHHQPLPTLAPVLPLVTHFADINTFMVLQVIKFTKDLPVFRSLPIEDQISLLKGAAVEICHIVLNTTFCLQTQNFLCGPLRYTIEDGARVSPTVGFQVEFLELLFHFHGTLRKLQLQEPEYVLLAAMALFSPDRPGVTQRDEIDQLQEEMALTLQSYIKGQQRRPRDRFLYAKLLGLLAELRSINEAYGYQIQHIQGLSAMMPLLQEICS

For the compound `Cc1ccccc1OP(=O)(Oc1ccccc1C)Oc1ccccc1C`, the compound was classed as inactive in [1], in experiment [2], in [4], in experiment [5], in experiment [6] and in experiment [7]. Also, the call in experiment [8], in experiment [11], in [13], in experiment [15], in experiment [16] and in [17] was inactive. Moreover, the AC50 in [3] was 71.8 µM (active); in [9] it was 56.1 µM (active); in experiment [10] it was 0.533 µM (active); in [12], 1.3 µM (active); in [14], 56.1 µM (active).
With `CC(O)(CS(=O)(=O)c1ccc(F)cc1)C(=O)Nc1ccc(C#N)c(C(F)(F)F)c1` (stereo unspecified), the compound was classed as inactive in [1], in experiment [2], in experiment [3], in [4], in experiment [5] and in [6]. Further, the call in experiment [7], in [8], in experiment [9], in experiment [13], in experiment [14] and in experiment [18] was inactive. Also, in experiment [16], the compound was classed as inactive. Besides, the AC50 in experiment [10] was 32.3 µM (active).
For the compound `FC(F)OCC(F)(F)C(F)(F)F`, the call in [1], in experiment [2], in [3], in experiment [4], in experiment [5] and in [6] was inactive. Also, the outcome in [7], in experiment [8], in [9], in experiment [10], in experiment [13] and in experiment [14] was inactive. In addition, the result in experiment [18] and in experiment [17] was inactive.
As to `CCOC(=O)c1ccccc1S(=O)(=O)NC(=O)Nc1nc(Cl)cc(OC)n1`, the compound was classed as inactive in experiment [1], in [2], in experiment [3], in experiment [4], in experiment [5] and in [6]. The compound was classed as inactive in [7], in experiment [8], in experiment [9], in experiment [10], in experiment [14] and in experiment [16].
Regarding `C=C(C)C(=O)OCC(CC)CCCC` (stereo unspecified), the outcome in experiment [1], in [2], in [3], in experiment [4], in [5] and in [6] was inactive. In addition, the outcome in [7], in experiment [8], in experiment [9], in experiment [10], in [12] and in experiment [14] was inactive. In addition, the result in experiment [18] and in [19] was inactive.
